A selection: hits, their analogues and other compounds. The true share with any hit is near 1.2%.
PLC-gamma1 inh – inhibitors of human phospholipase C gamma1. P19174. purified PLC-gamma1, fluorogenic substrate, fluorescence. inhibition, % at 12.2 µM. 370,000 compounds, 0.84% hits. AID 720700; in the data active means inhibition above about 9.5%
GC-B act – GC-B (human) receptor activation | P20594 | HEK293-GC-B cells, CNP EC30, cGMP TR-FRET; 0% at EC30 CNP, 100% saturating CNP | activation, % at 10 µM | 370,000 compounds, 0.11% hits | AID 1920062;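 active means activation at 10 µM reaching about 35% in either raw or pattern-adjusted values, limit read from the data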
PLCb3 inh – inhibitors of human phospholipase C beta3 | Purified PLC-beta3, fluorogenic substrate, fluorescence | inhibition, % at 12.2 µM | 370,000 compounds, 0.18% hits;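 further: 0% = median of compound wells on plate and 100% = full blocker control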
NPR1 activator – GC-A (human) enzyme activation. P16066. HEK293 GC-A cells, cGMP TR-FRET, EC30 ANP; 0% at EC30 ANP, 100% saturating ANP. activation, % at 10 µM. 370,000 compounds, 0.14% hits. AID 1671463; in the data active means activation above about 40%
PLCgamma1 ctr – counter-screen for PLC-beta3 inhibitors: inhibitors of human PLC-gamma1; shares compounds with PLC-gamma1 inh; purified PLC-gamma1, fluorogenic substrate, fluorescence; inhibition, % at 12.3 µM; 3,300 compounds, 3.1% hits; AID 743258; in the data active means inhibition above about 9.5%
PLCbeta3 conf – human PLC-beta3 inhibition, confirmation | shares compounds with PLC-gamma1 inh | purified PLC-beta3, fluorogenic substrate fluorescence | inhibition, % at 12.3 µM | 3,300 compounds, 1% hits
* hit, by the source's call; x = not tested or not shown. Unless noted, no stated cut-off is given here; in the data, active means inhibition above about 11%; inactive means the rest.

SMILES | PLC-gamma1 inh | GC-B act | PLCb3 inh | NPR1 activator | PLCgamma1 ctr | PLCbeta3 conf
COC(=O)c1cccc(N2C(=O)C[C@](Sc3ccc(OC)cc3)(C(=O)N3CCOCC3)[C@H]2c2ccc(OC)cc2)c1 | 15* | -16 | 6 | -21 | -5 | 0
Cc1ccccc1Sc1c(C#N)c(-c2ccccc2)nn1C | 1 | -3 | 2 | 0 | x | x
O=C(CC1S/C(=N\S(=O)(=O)c2ccccc2)N(c2ccccc2)C1=O)Nc1ccc(F)cc1 (stereo not drawn) | 1 | 0 | 1 | -2 | x | x
Cc1cc(C(=O)O)c(CCCN)s1 | 6 | 0 | 12* | 2 | -2 | 1
O=C(c1ccc(Cl)cc1)N1CCCOC1 | 16* | 2 | 13* | 4 | 4 | 2
Clc1cc(Cl)c2nc(N3CCCC3)sc2c1 | 12* | -14 | -1 | 3 | -7 | -7
CCOc1cc(/C=N/NC(=O)N/N=C/c2ccc(O)c(OCC)c2)ccc1O | 6 | -7 | 13* | -4 | 4 | -2
O=C(O)c1cc(O)c2c(c1)[C@H]([C@H]1c3cc(C(=O)O)cc(O)c3C(=O)c3c(O[C@@H]4O[C@H](CO)[C@@H](O)[C@H](O)[C@H]4O)cccc31)c1cccc(OC3O[C@H](CO)[C@@H](O)[C@H](O)[C@H]3O)c1C2=O (stereo partly drawn) | 33* | -31 | 19* | -41 | 28* | 7
CCOC(=O)CCCCCC(=O)Nc1ccc2c(c1)C(=O)N([C@@H](C)CO)C[C@H](C)[C@H](CN(C)C(=O)Nc1ccc(C(F)(F)F)cc1)OCCCC[C@H](C)O2 | 0 | 3 | 0 | 2 | x | x
O=Cc1c(-c2ccc(F)cc2)nc2ccccn12 | 11* | -4 | 1 | 3 | -6 | 0
CCCOc1ccc(Oc2cc(C)nc(SC)n2)nn1 | 7 | -1 | 13* | -2 | -8 | -2
CC(C)C[C@H]1CNC(=S)N1CC1CCCN1C[C@H](Cc1ccccc1)N1C[C@H](Cc2ccc(O)cc2)N(CC2CCCCC2)C1=S (stereo partly drawn) | -1 | 3 | 5 | 5 | x | x
CCOC(=O)C1(CCOC)CCN(C2C3CC4CC(C3)CC2C4)CC1 (stereo not drawn) | 7 | -2 | 5 | -1 | x | x
COc1cccc(OCc2nnc(SCC(=O)N3c4ccccc4Sc4ccc(Cl)cc43)o2)c1 | 8 | -6 | 5 | -17 | x | x
N#Cc1cccnc1Nc1cccc(Cl)c1 | -4 | 1 | -3 | 2 | x | x
O=C(O)/C=C\C(=O)Nc1ccc(F)c(F)c1F | 3 | 4 | -4 | 0 | x | x
COc1ccccc1S(=O)(=O)CC(O)COc1ccc(F)cc1Cl (stereo not drawn) | 3 | -2 | 0 | -2 | x | x
CSc1nc(N)c(C(=O)NC2CCCCC2)s1 | 12* | -2 | -3 | -1 | 9.6* | 5
COc1ccc(S[C@]2(C(=O)N3CCOCC3)CC(=O)N(C(=O)c3ccccc3)[C@@H]2c2ccc(OC)cc2)cc1 | 0 | -9 | 0 | -5 | x | x
C[C@@H]1CN([C@H](C)CO)C(=O)CCCn2cc(nn2)CO[C@H]1CN(C)C(=O)c1ccncc1 | 1 | -2 | -3 | 0 | x | x
C=C(C)Cn1c(SCC(=O)N/N=C(\C)c2ccc([N+](=O)[O-])cc2)nnc1-c1ccc(Br)cc1 | 10* | -10 | 11* | -11 | 2 | 3
CCCCOc1cccc(C(=O)Nc2ccc(N3CCN(CC)CC3)cc2)c1 | 3 | 1 | 11* | 2 | -1 | 6
CCn1c(C)c2c([n+]1CC)CC(C)(C)CC2=O | 1 | -1 | 76* | -1 | -4 | -1
C=CCOc1c(CNc2ncn[nH]2)cccc1OCC | 3 | 6 | 0 | 2 | x | x
CCN(Cc1cc2cc(OC)ccc2[nH]c1=O)C(=O)c1ccncc1 | -15 | 4 | -21 | 0 | x | x
SMILES | PLC-gamma1 inh | GC-B act | PLCb3 inh | NPR1 activator | PLCgamma1 ctr | PLCbeta3 conf
CCCNC(=O)NC(C(=O)OC)C12CC3CC(CC(C3)C1)C2 (stereo not drawn) | 11* | 0 | 6 | -1 | 0 | 0
CCCNC(=O)c1ccc2c(c1)nc(C)n2-c1cccc(C)c1 | 13* | 6 | 4 | -4 | 4 | -1
CC1(C)Cc2c(sc(/N=C/N3CCCC3)c2C#N)C(C)(C)N1 | 19* | 4 | 13* | 3 | -4 | 0
Cn1c(C(O)c2ccc(Br)cc2)nc(Cl)c1Cl (stereo not drawn) | 4 | -17 | -13 | -11 | x | x
CC(OC(=O)c1cccc([N+](=O)[O-])c1)C(=O)N1CCc2ccccc21 (stereo not drawn) | 5 | 7 | -5 | 0 | x | x
Cc1ccc(Cn2c(-c3nonc3N)nc3ccccc32)cc1 | -2 | 6 | -6 | 6 | x | x
CC(=O)c1c(C)[nH]c(C(=O)Nc2cccc(C(F)(F)F)c2)c1C | 3 | -6 | -3 | -6 | x | x
C=CCNc1nc(Nc2ccc([N+](=O)[O-])cc2)nc(OCC)n1 | 4 | 11 | 2 | 13 | x | x
Cc1ccc(C(C)C)cc1S(=O)(=O)NCc1cccnc1 | 9.9* | 0 | 3 | -1 | -6 | -4
O=C(ON=C1CCN(c2ccc([N+](=O)[O-])cc2)CC1)c1ccccc1 | 9.9* | -12 | 0 | -40 | -6 | -4
CCCC/C=C1/[C@@H](C(C)C)N(Cc2ccc3c(c2)OCO3)C2=N[C@H](c3ccccc3)CC(=O)N21 | 8 | -5 | 11* | -1 | 2 | 0
O=C(NN=C1CCCCCC1)c1cccnc1 | 0 | -1 | 3 | 3 | x | x
COc1cccc(CNC(=O)[C@@H]2CCCN2C(=O)[C@H]2CCCCN2)c1 | 18* | 5 | 7 | 4 | -4 | -1
Cc1ccc(C(=O)NC(C)CCc2ccccc2)cc1[N+](=O)[O-] (stereo not drawn) | 13* | 7 | 3 | -2 | -2 | -2
CC(C)C1COC(c2cccn2Cc2ccccc2Cl)=N1 (stereo not drawn) | 0 | -2 | 2 | -1 | x | x
Cc1cccc(NC(=O)c2cc(S(=O)(=O)c3ccccc3)ccc2Cl)c1 | 11* | -2 | -1 | 6 | 0 | 3
O=C(Cn1nnc(-c2ccccc2-n2cnnn2)n1)NCc1ccccc1 | 0 | 9 | 2 | 4 | x | x
Cn1cc(C(=O)N2CCCCCC2)c(=O)c2cc(S(=O)(=O)N3CCCCC3)ccc21 | 2 | -1 | -4 | 6 | x | x
Cn1c(=O)c2c(n3cnnc13)-c1ccccc1CC21CCCC1 | -28 | -1 | -42 | -3 | x | x
COc1cccc(C(=O)Nc2ccc(-n3nncc3C(C)(C)C)cc2)c1 | 9 | -4 | 12* | -3 | -151 | 4
COC(=O)c1c(-c2c(Cl)cccc2Cl)noc1C(=O)NNC(=O)N(C)C | 9.8* | -2 | 1 | -4 | 4 | -1
Cc1ccc(C2=N/C(=C\N(C)C)C(=O)O2)cc1 | 9.6* | -3 | 6 | -3 | 6 | 7
N=c1n(CCN2CCCCC2)c2ccccc2n1CC(=O)c1cccs1 | 0 | -9 | -4 | -9 | x | x
